# Experimental data as given in PubChem BioAssay (NCATS).
# Results filed as inconclusive are left out. Where a call stands in place of a potency, no number is given. The source made the active and inactive calls. The call rests on the fitted dose curve; in most records, active means well fitted inhibition curve with a large enough effect; inconclusive means small, poorly fitted or top-dose-only effect; inactive means no such curve, though single readings can be large or run the other way. Starred links: 1 amine or outer side, 2 acyl side, 3 side chain; linkers in the order of their positions; H or OH if unused. Positions of bridges follow the written chain, without caps; N, C: chain ends. Non-standard residues stand in square brackets, D forms with d. Residues, ends and D or L forms follow the SMILES beside them. ξ: configuration not given here. *: point of attachment. X3 = C[C@@H](Oc1ccc([C@H](N[*:1])C(=O)[*:2])cc1)[C@]1(/C=C\C(=O)[*:3])CO1; d(aIle) = CC[C@H](C)[C@@H](N)C(=O)O; X2 = CC(C)[C@@H](O)C(C)C(=O)*; ξNMeF = CNC(Cc1ccccc1)C(=O)O; ξT = CC(O)C(N)C(=O)O; ξS = NC(CO)C(=O)O
# Assay: qHTS for Hypoxia signaling pathway (HIF-1) antagonists against the NCATS CANVASS Library (AID 1347374); further: nearly all actives have a fitted effect of over 60% in size
# Conditions: HRE-bla ME-180 cells, HIF-1 beta-lactamase reporter, CoCl2; series mostly up to 38.3 µM
# From the text: Natural products and their derivatives continue to be wellsprings of nascent therapeutic potential. However, many laboratories have limited resources for biological evaluation, leaving their previously isolated or synthesized compounds largely or completely untested. To address this issue, the Canvass library of natural products was assembled (https://tripod.nih.gov/canvass), in collaboration with academic and industry researchers, for quantitative high-throughput screening (qHTS) across a diverse set of cell-based and biochemical assays. […] We collected pure natural products to circumvent deconvolution and structure elucidation due to time and resource limitations. The library was formatted into 1536-well plates and evaluated in 50 qHTS (in an 11-pnt concentration series) bioassays with broad scope of disease-relevant mechanisms. The resulting data set from 50 different assays was then systematically analyzed to identify overall trends and specific natural products with interesting biological activities. Reported herein are the results of each individual qHTS and their corresponding assay protocol. During hypoxic conditions, the cellular responses are regulated in large part through the activation of the heterodimeric transcription factor called hypoxia-inducible factor-1 (HIF-1). The assay used is a beta-lactamase reporter gene under control of the hypoxia responsive element (HRE) that has been stably integrated into ME-180 cells. This assay identifies inducers of the HIF-1-signaling pathway. The cytotoxicity of the compound library against HRE-bla ME-180 cell line was tested in parallel by measuring cell viability using CellTiter-Glo assay (Promega, Madison, WI) in the same assay wells. The compounds were also tested for auto fluorescence that may interfere with the biological target readout resulting in potential false positives and/or negatives. National Center for Advancing Translational Sciences (NCATS), Rockville, MD National Institute of Health (NIH), Bethesda, Maryland
# HIF-1 antagonist assay protocol: 1. HRE-bla ME-180 cells were dispensed at 2,000 cells per well in 5 uL of assay medium containing 0.5% dialyzed FBS into black wall/clear-bottom 1536-well plates using a Multidrop Combi (Thermo Scientific, Waltham, MA) dispenser. 2. After the assay plates were incubated at 37C and 5% CO2 for 5 hrs, 23 nL of compounds dissolved in DMSO, positive controls or DMSO only was transferred to each well of the assay plate using a Pintool station (Kalypsys, San Diego, CA). 3. One microliter of 60 uM CoCl2 (which enhance the stability of HIF-1alpha) or 1 uL of assay medium was added to the wells using BioRAPTR dispenser. 4. The assay plates were then incubated at 37C and 5% CO2 for 17 hrs. 5. One microliter of CCF4 dye was added the assay plate and incubated at room temperature for 2 hours. 6. The fluorescence intensity was obtained using the EnVision (PerkinElmer, Shelton, CT) plate reader using a 405 nm excitation, and 460 and 530 nm emission filters. 7. To assess cell viability (and for data normalization), 4uL of CellTiter-Glo (Promega) was added to the assay plate using the BioRAPTR dispenser and incubated at room temperature for 30 min. 8. Luminescence signal was obtained using the ViewLux microplate reader (PerkinElmer) using a clear emission mirror, and a 15 sec exposure time, 1x binning settings.
# Potency means the concentration at half of the fitted maximal effect.
row,SMILES,Potency
1,C=C(C)[C@H]1C(=O)c2c3c(cc4c5c(n1c24)[C@@]1(C)[C@@H](CC[C@H]2[C@](C)(/C=C/C=C(\C)C(=O)O)[C@@H](O)CC[C@@]21C)C5)C1=CC(C)(C)OC(C)(C)[C@H]1[C@@H]3O,6660 nM (active)
2,CO[C@H]1C[C@H](O[C@H]2[C@@H](O)C[C@H](O[C@H]3CC[C@]4(C=O)[C@H]5CC[C@]6(C)C(C7=CC(=O)OC7)CC[C@]6(O)[C@@H]5CC[C@]4(O)C3)O[C@@H]2C)O[C@H](C)[C@H]1O[C@H]1C[C@@H](OC)[C@@H](O[C@@H]2O[C@H](CO)[C@@H](O)[C@H](O)[C@H]2O)[C@@H](C)O1 (some centres undefined),118 nM (active)
3,CO[C@H]1[C@H](O[C@H]2CC[C@]3(C=O)[C@H]4CC[C@]5(C)[C@@H](C6=CC(=O)OC6)CC[C@]5(O)[C@@H]4CC[C@]3(O)C2)O[C@H](C)[C@H](O)[C@@H]1OC,83.8 nM (active)
4,CC[C@@H]1CN2CCc3c([nH]c4cccc(OC)c34)[C@@H]2C[C@@H]1/C(=C\OC)C(=O)OC,inactive
5,C=C[C@]12C=CCN3CC[C@@]4(c5ccccc5NC(=O)[C@@H]4C1)[C@@H]32,inactive
6,CCCC[C@@H](C)/C=C1/CN2CCC[C@H]2[C@@](C)(O)[C@@H]1O,inactive
7,c1ccc2nc3c(cc2c1)[nH]c1ccccc13,inactive
8,C=CC(C)(C)[C@@]12C[C@H]3C(=O)N/C(=C\c4cnc[nH]4)C(=O)N3[C@@H]1Nc1ccccc12,inactive
9,CC[C@H](C)[C@H]1NC(=O)[C@@H](NC(=O)C(C)[C@H](O)C(C)C)[C@@H](C)OC(=O)C2COC(=O)CNC(=O)/C=C\[C@]3(CO3)[C@@H](C)Oc3ccc(cc3)[C@H](NC1=O)C(=O)N(C)C(Cc1ccccc1)C(=O)NC(C(C)O)C(=O)N2 (some centres undefined) (X2-T[d(aIle)][X3][ξNMeF][ξT][ξS]; ester 1-C; linker 3-6 via G),inactive
10,CCCC[C@@H]1CC[C@H]2CCCC(CCCO)N12 (some centres undefined),inactive
11,C[C@]12CC(O)C3[C@@H](CCC4C[C@@H](O)CC[C@@]43CO)[C@@]1(O)CC[C@@H]2C1=CC(=O)OC1 (some centres undefined),9410 nM (active)
12,C=CC(C)(C)[C@@]12C[C@H]3C(=O)N/C(=C/c4cnc[nH]4)C(=O)N3[C@@H]1Nc1ccccc12,inactive
13,CCCCC1CC[C@H]2CCCC(CCC)N12 (some centres undefined),inactive
14,C/C=C/[C@@H]1[C@H]2C[C@@H](C)CC[C@@H]2C(C)=C[C@H]1C(=O)c1c(O)c(-c2ccc(O)cc2)c[nH]c1=O,23600 nM (active)
15,C[C@]12CCC3[C@@H](CC[C@@H]4C[C@@H](O)CC[C@]34CO)[C@@]1(O)CC[C@@H]2C1=CC(=O)OC1 (some centres undefined),941 nM (active)
16,C[C@]12CC(O)C3[C@@H](CC[C@@H]4C[C@@H](O)CC[C@]34CO)[C@@]1(O)CC[C@@H]2C1=CC(=O)OC1 (some centres undefined),2980 nM (active)
17,CO[C@@]12c3c(C)cc(O)c4c(=O)occ(c34)C(=O)[C@@H]1[C@]13COC(=O)c4c(O)cc(C)c(c41)C(=O)[C@H]2[C@@H]3OC(C)=O,inactive
18,CC[C@@H]1CN2CCC3(Nc4cccc(OC)c4C3=O)[C@@H]2C[C@@H]1/C(=C\OC)C(=O)OC (some centres undefined),inactive
19,C[N+](C)(C)CCc1c[nH]c2ccccc12,inactive
20,O[C@H]1C=C[C@@]23CCN(Cc4cc5c(cc42)OCO5)[C@@H]3C1,inactive
21,CO[C@@H](/C=C/CC/C=C/C(=O)O)[C@@H](O)[C@H](C)/C=C(\C)[C@H](O)[C@H](C)C(=O)CCCC1CC(=O)NC(=O)C1,inactive
22,C=C[C@H]1CN2CCc3c([nH]c4cccc(OC)c34)[C@@H]2C[C@@H]1/C(=C\OC)C(=O)OC,inactive
23,CC[C@]12C=CCN3CC[C@]4(C(=C(C(=O)OC)C1)Nc1ccccc14)[C@@H]32,inactive
24,C/C=C1/CN2CC[C@]34C(=C(C(=O)OC)[C@H]1C[C@H]23)Nc1ccccc14,inactive
25,C/C(=C\[C@H](C)C(=O)C[C@H](O)CC1CC(=O)NC(=O)C1)[C@@H]1OC(=O)/C=C/CC/C=C/C=C/[C@@H]1C,37.5 nM (active)
26,C/C=C1/CN2CC[C@@]34c5ccccc5N(C)[C@@H]3[C@@H]2C[C@@H]1[C@H]4C(=O)OC,inactive
27,C1=C2CCCN[C@H]2C2CC1[C@H]1CCCCN1C2 (some centres undefined),inactive
28,CC[C@H]1CN2CCc3c([nH]c4cccc(OC)c34)[C@@H]2C[C@@H]1/C(=C\OC)C(=O)OC,inactive
29,CCC(=O)N[C@@H](C[C@H](C)C(Cl)(Cl)Cl)C(=O)N1C(=O)C=C(OC)[C@@H]1C[C@H](C)C(Cl)Cl,inactive
